Test results published in paper PMC7862700, “An all-to-all approach to the identification of sequence-specific readers for epigenetic DNA modifications on cytosine”.

Tests used:
Assay in all cases: DAPPL (digital affinity profiling via proximity ligation, sequencing); 10 mM Tris-HCl pH 7.5, 50 mM NaCl, 1 mM DTT, 4% glycerol, room temperature, 30 min; GST-TFs on glutathione beads, 16-mer random dsDNA library, 0.1% formaldehyde crosslink after washing; high values mean tight binding
FEV = target: T1, FEV (Homo sapiens, UniProt Q99581 1-238); conditions: protein: recombinant; tags: N-terminal GST; dsDNA, one strand shown
T1 sequence: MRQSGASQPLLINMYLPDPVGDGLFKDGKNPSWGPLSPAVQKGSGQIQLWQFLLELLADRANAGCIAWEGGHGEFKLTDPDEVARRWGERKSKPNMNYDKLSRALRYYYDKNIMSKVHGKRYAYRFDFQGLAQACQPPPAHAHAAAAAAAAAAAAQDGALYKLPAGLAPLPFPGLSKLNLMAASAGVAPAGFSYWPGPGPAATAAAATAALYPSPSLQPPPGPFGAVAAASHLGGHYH
Summary of the method: (§1)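 Binding signal is defined as a hexamer's read frequency for one factor over its frequency for the tag-only sample. To obtain reads, GST-fused human transcription factors were expressed in yeast, captured on glutathione beads, barcoded with DNA and pooled with that sample. Pools met 200 nmole of a 16-mer random double-stranded DNA library in Tris/NaCl/DTT/glycerol buffer for 30 min at room temperature before washing, 0.1% formaldehyde crosslinking, proximity ligation (BsaI/T4 ligase, 1 h, 37 °C), PCR and Illumina NextSeq500 sequencing.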

ETV5 = ETV5 (Homo sapiens, UniProt P41161 1-510); conditions: protein: recombinant; tags: N-terminal GST; dsDNA, one strand shown
Sequence of ETV5 (P41161 whole entry): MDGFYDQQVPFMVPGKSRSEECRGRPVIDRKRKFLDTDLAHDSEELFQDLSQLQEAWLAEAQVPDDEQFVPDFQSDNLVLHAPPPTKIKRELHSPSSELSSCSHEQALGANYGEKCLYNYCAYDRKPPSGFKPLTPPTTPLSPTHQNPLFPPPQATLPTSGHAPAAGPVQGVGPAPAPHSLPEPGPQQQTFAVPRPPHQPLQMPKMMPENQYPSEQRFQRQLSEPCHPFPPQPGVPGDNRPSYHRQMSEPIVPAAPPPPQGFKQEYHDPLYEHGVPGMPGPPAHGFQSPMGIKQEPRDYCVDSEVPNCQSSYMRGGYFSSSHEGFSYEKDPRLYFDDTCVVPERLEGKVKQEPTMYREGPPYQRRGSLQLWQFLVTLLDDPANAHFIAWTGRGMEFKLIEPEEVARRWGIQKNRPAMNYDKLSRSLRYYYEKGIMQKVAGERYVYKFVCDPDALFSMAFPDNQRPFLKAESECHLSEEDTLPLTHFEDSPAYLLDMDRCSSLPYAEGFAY
Summary of the method: as §1

HSF1 = HSF1 (Homo sapiens, UniProt Q00613 1-529); conditions: protein: recombinant; tags: N-terminal GST; chain copies: 3; dsDNA, one strand shown
Sequence of HSF1 (Q00613 whole entry): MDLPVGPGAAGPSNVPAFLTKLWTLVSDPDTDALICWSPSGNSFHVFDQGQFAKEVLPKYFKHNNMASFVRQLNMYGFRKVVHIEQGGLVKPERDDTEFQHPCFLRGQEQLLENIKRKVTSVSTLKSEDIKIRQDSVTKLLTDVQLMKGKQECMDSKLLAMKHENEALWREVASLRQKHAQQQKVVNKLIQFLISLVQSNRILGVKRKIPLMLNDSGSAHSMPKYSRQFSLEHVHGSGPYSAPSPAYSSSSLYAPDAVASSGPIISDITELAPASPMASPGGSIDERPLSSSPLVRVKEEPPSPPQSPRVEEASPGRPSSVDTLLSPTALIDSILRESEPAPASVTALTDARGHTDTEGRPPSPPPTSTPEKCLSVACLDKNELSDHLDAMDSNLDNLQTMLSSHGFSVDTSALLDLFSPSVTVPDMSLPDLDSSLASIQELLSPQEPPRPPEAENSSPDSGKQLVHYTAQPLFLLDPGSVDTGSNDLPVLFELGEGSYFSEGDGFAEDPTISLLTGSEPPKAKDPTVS
Summary of the method: as §1

SPIC = target: T2, SPIC (Homo sapiens, UniProt Q8N5J4 1-248); conditions: protein: recombinant; tags: N-terminal GST; dsDNA, one strand shown
T2 sequence: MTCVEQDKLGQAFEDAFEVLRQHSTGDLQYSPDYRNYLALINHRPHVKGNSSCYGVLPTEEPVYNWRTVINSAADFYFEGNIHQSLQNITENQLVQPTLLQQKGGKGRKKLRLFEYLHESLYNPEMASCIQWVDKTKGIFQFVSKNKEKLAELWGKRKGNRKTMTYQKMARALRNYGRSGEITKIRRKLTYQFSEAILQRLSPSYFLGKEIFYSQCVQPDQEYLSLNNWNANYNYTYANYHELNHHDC
Summary of the method: as §1

ELF4 = ELF4 (Homo sapiens, UniProt Q99607 1-663); conditions: protein: recombinant; tags: N-terminal GST; dsDNA, one strand shown
Sequence of ELF4 (Q99607 whole entry): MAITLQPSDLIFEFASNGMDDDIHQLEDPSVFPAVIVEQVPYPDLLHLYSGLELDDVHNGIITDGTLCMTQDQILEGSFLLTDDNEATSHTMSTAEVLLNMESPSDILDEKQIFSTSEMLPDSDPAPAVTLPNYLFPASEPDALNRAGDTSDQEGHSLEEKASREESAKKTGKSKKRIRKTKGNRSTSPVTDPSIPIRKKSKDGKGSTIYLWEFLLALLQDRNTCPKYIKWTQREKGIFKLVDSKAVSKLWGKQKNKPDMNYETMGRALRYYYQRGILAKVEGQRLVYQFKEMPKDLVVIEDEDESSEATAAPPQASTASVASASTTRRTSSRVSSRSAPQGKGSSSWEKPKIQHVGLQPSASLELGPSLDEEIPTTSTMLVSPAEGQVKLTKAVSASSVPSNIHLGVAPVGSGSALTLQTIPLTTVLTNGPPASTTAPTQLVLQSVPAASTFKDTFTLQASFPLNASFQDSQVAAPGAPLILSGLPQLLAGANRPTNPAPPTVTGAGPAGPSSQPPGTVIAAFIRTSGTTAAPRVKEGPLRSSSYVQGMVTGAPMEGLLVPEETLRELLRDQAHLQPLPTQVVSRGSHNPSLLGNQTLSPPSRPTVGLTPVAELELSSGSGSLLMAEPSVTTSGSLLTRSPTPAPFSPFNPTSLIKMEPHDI
Summary of the method: as §1

ELK4 = target: T3, ELK4 (Homo sapiens, UniProt P28324-2 1-405); conditions: protein: recombinant; tags: N-terminal GST; dsDNA, one strand shown
T3 sequence: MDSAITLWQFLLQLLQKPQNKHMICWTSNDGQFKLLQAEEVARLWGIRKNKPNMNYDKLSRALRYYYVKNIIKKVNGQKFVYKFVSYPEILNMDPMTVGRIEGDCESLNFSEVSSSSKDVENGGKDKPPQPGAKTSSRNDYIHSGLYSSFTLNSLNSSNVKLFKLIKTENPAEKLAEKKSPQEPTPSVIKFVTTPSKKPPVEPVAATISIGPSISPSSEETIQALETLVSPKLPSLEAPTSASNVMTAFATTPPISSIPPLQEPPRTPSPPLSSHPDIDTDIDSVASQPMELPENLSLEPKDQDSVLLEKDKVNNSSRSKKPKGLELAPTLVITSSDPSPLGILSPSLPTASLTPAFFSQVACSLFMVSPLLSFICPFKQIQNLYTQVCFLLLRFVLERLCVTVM
Summary of the method: as §1

ETV2 = target: T4, ETV2 (Homo sapiens, UniProt O00321 1-342); conditions: protein: recombinant; tags: N-terminal GST; dsDNA, one strand shown
T4 sequence: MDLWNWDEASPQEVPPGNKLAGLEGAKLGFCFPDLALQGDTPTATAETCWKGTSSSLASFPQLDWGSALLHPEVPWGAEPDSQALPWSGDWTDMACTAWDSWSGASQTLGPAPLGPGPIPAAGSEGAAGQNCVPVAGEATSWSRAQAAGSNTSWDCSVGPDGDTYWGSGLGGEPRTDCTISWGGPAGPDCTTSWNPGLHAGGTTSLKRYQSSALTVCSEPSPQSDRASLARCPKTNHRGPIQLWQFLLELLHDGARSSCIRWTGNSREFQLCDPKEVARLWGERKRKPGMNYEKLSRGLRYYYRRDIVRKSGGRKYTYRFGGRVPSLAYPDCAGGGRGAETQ
Summary of the method: as §1

ELF3 = target: T5, ELF3 (Homo sapiens, UniProt P78545 1-371); conditions: protein: recombinant; tags: N-terminal GST; dsDNA, one strand shown
T5 sequence: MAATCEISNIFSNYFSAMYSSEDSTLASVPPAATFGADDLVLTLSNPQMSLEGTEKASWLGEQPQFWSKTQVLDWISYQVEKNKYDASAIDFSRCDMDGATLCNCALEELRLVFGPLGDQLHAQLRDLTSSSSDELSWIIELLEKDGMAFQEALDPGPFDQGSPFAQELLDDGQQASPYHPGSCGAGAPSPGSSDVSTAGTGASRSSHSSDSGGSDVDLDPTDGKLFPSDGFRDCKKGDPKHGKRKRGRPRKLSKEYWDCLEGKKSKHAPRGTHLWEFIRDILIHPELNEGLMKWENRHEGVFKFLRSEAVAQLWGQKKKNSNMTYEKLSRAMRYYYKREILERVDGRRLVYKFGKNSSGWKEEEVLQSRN
Summary of the method: as §1

CRX = CRX (Homo sapiens, UniProt O43186 1-299); conditions: protein: recombinant; tags: N-terminal GST; dsDNA, one strand shown
Sequence of CRX (O43186 whole entry): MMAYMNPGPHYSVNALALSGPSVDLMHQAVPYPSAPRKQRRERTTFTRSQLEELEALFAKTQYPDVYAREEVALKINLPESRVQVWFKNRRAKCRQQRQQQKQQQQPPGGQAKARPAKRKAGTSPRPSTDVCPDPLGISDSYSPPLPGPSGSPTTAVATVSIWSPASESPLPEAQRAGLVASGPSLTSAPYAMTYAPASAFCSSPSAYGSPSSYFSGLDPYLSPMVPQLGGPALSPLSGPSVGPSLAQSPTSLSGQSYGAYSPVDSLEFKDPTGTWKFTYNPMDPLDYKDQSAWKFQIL
Summary of the method: as §1

ETV1 = ETV1 (Homo sapiens, UniProt P50549 1-477); conditions: protein: recombinant; tags: N-terminal GST; dsDNA, one strand shown
Sequence of ETV1 (P50549 whole entry): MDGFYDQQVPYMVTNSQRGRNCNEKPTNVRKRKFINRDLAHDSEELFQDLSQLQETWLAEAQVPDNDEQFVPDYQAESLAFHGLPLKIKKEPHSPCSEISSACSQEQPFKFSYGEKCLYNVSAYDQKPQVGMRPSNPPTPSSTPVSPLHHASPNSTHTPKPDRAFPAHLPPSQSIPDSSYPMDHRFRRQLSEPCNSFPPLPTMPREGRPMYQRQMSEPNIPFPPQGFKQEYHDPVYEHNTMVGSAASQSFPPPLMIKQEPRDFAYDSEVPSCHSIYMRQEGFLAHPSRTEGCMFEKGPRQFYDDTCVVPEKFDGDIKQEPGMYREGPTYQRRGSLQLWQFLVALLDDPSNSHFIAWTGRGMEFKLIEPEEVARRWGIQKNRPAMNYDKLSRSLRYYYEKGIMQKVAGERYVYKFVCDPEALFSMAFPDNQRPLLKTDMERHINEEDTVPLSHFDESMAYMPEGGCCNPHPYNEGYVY
Summary of the method: as §1

TTTTTC
binding signal (FEV): 1.19 fold enrichment (6-mer frequency, TF over GST control) | binding signal (ETV5): 1.27 fold enrichment (6-mer frequency, TF over GST control) | binding signal (HSF1): 1.44 fold enrichment (6-mer frequency, TF over GST control) | binding signal (SPIC): 1.11 fold enrichment (6-mer frequency, TF over GST control) | binding signal (ELF4): 1.32 fold enrichment (6-mer frequency, TF over GST control) | binding signal (ELK4): 1.16 fold enrichment (6-mer frequency, TF over GST control) | binding signal (ETV2): 1.24 fold enrichment (6-mer frequency, TF over GST control) | binding signal (ELF3): 1.26 fold enrichment (6-mer frequency, TF over GST control) | binding signal (CRX): 1.09 fold enrichment (6-mer frequency, TF over GST control) | binding signal (ETV1): 1.21 fold enrichment (6-mer frequency, TF over GST control)
